High-throughput results from PubChem.
VCAM1 TNFa inh: reduces TNF alpha induced VCAM1 expression in HUVEC | inhibition, % at 2 µM | AID 802 | HUVEC TNFa-induced VCAM-1 immunofluorescence, high-content imaging | 95,000 tested, 0.48% active;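 active = inhibition above the batch mean plus 3 SD, with images confirmed as a hit by eye, cut at about 37% in these data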;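 also: 0% = TNF-stimulated DMSO wells and 100% = unstimulated control wells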
cytoskel mod: modifiers of cytoskeleton assembly; inhibition, % at 2 µM; HUVEC TNFa F-actin phalloidin imaging, high content; 91,000 tested, 0.18% active; AID 836;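 active = inhibition above the batch mean plus 3 SD and confirmed as a hit by visual image inspection, cut at about 30% in these data, passing the limit was not always enough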
E-sel TNF inh: TNF alpha driven E-selectin expression inhibition; HUVEC TNFa-induced E-selectin immunofluorescence, high content; inhibition, % at 2 µM; 120,000 tested, 0.71% active;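 active = inhibition above the batch mean plus 3 SD, and confirmed as a hit on visual image review, cut at about 43% in these data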;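 also: 0% = TNF-stimulated DMSO wells and 100% = unstimulated control wells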
TNFa cytotox: toxic to HUVEC cells under TNF alpha stimulation; HUVEC TNFalpha-stimulated, Hoechst cell count, imaging; cell count reduction, % at 2 µM; 93,000 tested, 0.17% active;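 active = cell count reduction exceeding the screen mean by over 5 SD, scaled to untreated wells per plate, cut at about 78% in these data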;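 also: cells counted after 24 h of TNF alpha exposure following the 1 h pretreatment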
* marks the source's active call; other numbers are inactive results. An excerpt weighted towards active compounds, which were near 1.2% of everything screened.

How did CCOC(=O)c1c(C)[nH]c(C(=O)OCCOc2ccccc2C)c1C do in these assays?
E-sel TNF inh: 67*

Results for O=C(CO/N=C/c1ccccc1OC(F)F)NCc1cccs1 ?
E-sel TNF inh: 90*

What do the screens show for `C=CCN(CC(=O)Nc1c(C)cccc1CC)C(=O)SCCC`?
VCAM1 TNFa inh: 20; cytoskel mod: -5; E-sel TNF inh: -9; TNFa cytotox: 0

What do the screens show for `Cn1c(SCC(=O)NC2CC2)nnc1-c1ccco1`?
E-sel TNF inh: -7

Results for COc1ccccc1C(=O)Nc1nnn(C)n1 ?
VCAM1 TNFa inh: 53; cytoskel mod: -32; TNFa cytotox: 78*

What do the screens show for `Cc1ccc(NC(=O)C(C)N2C(=O)c3ccccc3C2=O)cc1` (stereo unspecified)?
VCAM1 TNFa inh: -27; cytoskel mod: 27; TNFa cytotox: -34

What do the screens show for `CCOC(=O)c1c(NC(=O)c2ccccc2)sc2c(O)c(CN(CC)CC)ccc12`?
VCAM1 TNFa inh: 5; cytoskel mod: 32; TNFa cytotox: -24

What do the screens show for `O=C1CC(c2ccccc2)Cc2nc3ncnn3cc21` (stereo unspecified)?
VCAM1 TNFa inh: 60*; cytoskel mod: 29; E-sel TNF inh: 12; TNFa cytotox: 41

Results for CCCC(=O)C1=C(O)C(C(=O)OC)C(C)(C)CC1=Nc1ccc(OC)cc1 (stereo unspecified) ?
E-sel TNF inh: -15

How did COc1cc(CNCc2cccs2)ccc1OCc1ccccc1 do in these assays?
VCAM1 TNFa inh: 17; cytoskel mod: 7; E-sel TNF inh: -64; TNFa cytotox: -7

How did COc1ccccc1N1C(=O)CCC1(C#N)c1ccc(Br)cc1 (stereo unspecified) do in these assays?
VCAM1 TNFa inh: 13; cytoskel mod: 13; E-sel TNF inh: 0; TNFa cytotox: 0

How did CCOC1OC2C(CO)OC(n3cnc4c(N)ncnc43)C2O1 (stereo unspecified) do in these assays?
E-sel TNF inh: -30

Results for Cc1cc(C(=O)CN2C(=O)c3ccccc3C2=O)c(C)n1Cc1cccs1 ?
VCAM1 TNFa inh: 3; cytoskel mod: 5; E-sel TNF inh: -4; TNFa cytotox: -19

How did CCOC(=O)C1=C(SCC)c2cc3c(n2C1=O)CCCC3 do in these assays?
VCAM1 TNFa inh: 1; cytoskel mod: 30*; E-sel TNF inh: -10; TNFa cytotox: -16

What do the screens show for `O=c1cc(O)n(-c2ccc(F)cc2)c(=S)[nH]1`?
VCAM1 TNFa inh: 6; cytoskel mod: 3; E-sel TNF inh: 71*; TNFa cytotox: -14

How did COc1cccc(-c2nnc(SCC(=O)N3CCOCC3)o2)c1 do in these assays?
VCAM1 TNFa inh: 8; cytoskel mod: -3; E-sel TNF inh: 0; TNFa cytotox: -3

How did COC(=O)C(C)Sc1nnc(Cc2cc(=O)[nH]c(=O)[nH]2)n1-c1cccc(OC)c1 (stereo unspecified) do in these assays?
VCAM1 TNFa inh: 9; cytoskel mod: 2; TNFa cytotox: -28

Results for O=C(NC(Cc1c[nH]c2ccccc12)C(=O)O)c1ccco1 (stereo unspecified) ?
VCAM1 TNFa inh: inconclusive; cytoskel mod: inconclusive; E-sel TNF inh: 7; TNFa cytotox: 100*

Results for COC(=O)C1CCN(Cc2cc(=O)oc3cc(OC)ccc23)CC1 ?
VCAM1 TNFa inh: -3; cytoskel mod: 42; E-sel TNF inh: -3; TNFa cytotox: -33

Results for CCc1c(C)c(C#N)c2nc3ccccc3n2c1Cl ?
E-sel TNF inh: 67*

How did CCN1C(=O)c2cccc3c(S(=O)(=O)Nc4c(C)n(C)n(-c5ccccc5)c4=O)ccc1c23 do in these assays?
VCAM1 TNFa inh: -6; cytoskel mod: 6; E-sel TNF inh: -15; TNFa cytotox: -5

How did C=CCN1C(c2cccc(C(F)(F)F)c2)=CS/C1=C(/C#N)c1nnc(N2CCOCC2)n1-c1ccccc1 do in these assays?
E-sel TNF inh: 72*

What do the screens show for `Cc1cccc(C(=O)Oc2csc(=S)n2C(=O)c2cccc(C)c2)c1`?
VCAM1 TNFa inh: 3; cytoskel mod: 2; E-sel TNF inh: -6; TNFa cytotox: -5

What do the screens show for `Cc1[nH]nc2ncc(C(=O)c3cc(F)ccc3O)cc12`?
VCAM1 TNFa inh: 20; E-sel TNF inh: 25; TNFa cytotox: -5

Results for Fc1ccc(C2=CC(c3ccco3)n3ncnc3N2)cc1 (stereo unspecified) ?
E-sel TNF inh: 4

How did CCS(=O)(=O)NCC(c1ccco1)N1CCN(c2ccccc2)CC1 (stereo unspecified) do in these assays?
E-sel TNF inh: 70*

How did N/C(CN1CCCC1=O)=N\OC(=O)c1ccccc1Cl do in these assays?
VCAM1 TNFa inh: -5; cytoskel mod: 9; TNFa cytotox: -15

What do the screens show for `O=C(CS(=O)c1ccc(C(F)(F)F)cc1[N+](=O)[O-])Oc1ccc(Cl)cc1` (stereo unspecified)?
VCAM1 TNFa inh: 72*; cytoskel mod: 27; E-sel TNF inh: 33; TNFa cytotox: 13

How did Cc1ccc(C(=O)Nc2ccc(O)cc2C(=O)O)cc1 do in these assays?
VCAM1 TNFa inh: -11; cytoskel mod: 22; E-sel TNF inh: 61*; TNFa cytotox: -9

How did COCCn1c(SCC(=O)c2ccc(Cl)cc2)nnc1C(C)C do in these assays?
VCAM1 TNFa inh: -1; cytoskel mod: 54; E-sel TNF inh: 71*; TNFa cytotox: -13

Results for Cc1ccc(N2C(=O)C3C4C=CC(CNC(=S)Nc5ccc(F)cc5)(O4)C3C2=O)cc1 (stereo unspecified) ?
E-sel TNF inh: 68*

Results for Oc1ccc(-c2csc(-c3ccccc3)n2)cc1O ?
VCAM1 TNFa inh: 1; cytoskel mod: -28; E-sel TNF inh: 51*; TNFa cytotox: -3

What do the screens show for `CCC(=O)Nc1c(S(=O)(=O)c2ccccc2)c2nc3ccccc3nc2n1C(C)c1ccccc1` (stereo unspecified)?
E-sel TNF inh: -9

What do the screens show for `O=S(=O)(c1cccs1)N1CCN(CC(O)COC2CCCc3ccccc32)CC1` (stereo unspecified)?
VCAM1 TNFa inh: -3; cytoskel mod: -23; E-sel TNF inh: 18; TNFa cytotox: -2

How did CCOc1ccc2nc(C)cc(Nc3ccc4c(c3)OCCO4)c2c1 do in these assays?
VCAM1 TNFa inh: 12; cytoskel mod: 68*; E-sel TNF inh: 6; TNFa cytotox: -32

What do the screens show for `CCOc1ccc(NCc2nc3ccccc3n2CCOc2ccccc2)cc1`?
E-sel TNF inh: 92*

What do the screens show for `O=c1cc(-c2ccccc2)c2ccccc2[nH]1`?
VCAM1 TNFa inh: 10; cytoskel mod: -30; E-sel TNF inh: 65*; TNFa cytotox: -17

What do the screens show for `CCC(Sc1nc(N)cc(=O)[nH]1)C(=O)NC(C(=O)OC)c1ccccc1` (stereo unspecified)?
VCAM1 TNFa inh: 14; cytoskel mod: -4; E-sel TNF inh: 15; TNFa cytotox: 12

How did O=C(O)CSC1c2ccccc2C(=O)N1Cc1ccccc1 (stereo unspecified) do in these assays?
VCAM1 TNFa inh: -4; cytoskel mod: 29; E-sel TNF inh: 69*; TNFa cytotox: -13

How did Cc1ccc(C2/C(=C(\O)c3cnn(-c4ccccc4)c3C)C(=O)C(=O)N2CCN(C)C)o1 (stereo unspecified) do in these assays?
VCAM1 TNFa inh: 39; cytoskel mod: -10; E-sel TNF inh: -37; TNFa cytotox: 91*
